The whole screen tested about 360,000 compounds, of which about 1,500 (0.42%) were called active. Only a selection was taken, and actives are over-represented in it overall. A number with no mark means an inactive call. Rule as the data show it: active = inhibition above about 13% (passing the limit was not always enough); inactive = the rest.

Lon protease (Escherichia coli (strain K12)), sequence (P0A9M0 whole entry, looked up): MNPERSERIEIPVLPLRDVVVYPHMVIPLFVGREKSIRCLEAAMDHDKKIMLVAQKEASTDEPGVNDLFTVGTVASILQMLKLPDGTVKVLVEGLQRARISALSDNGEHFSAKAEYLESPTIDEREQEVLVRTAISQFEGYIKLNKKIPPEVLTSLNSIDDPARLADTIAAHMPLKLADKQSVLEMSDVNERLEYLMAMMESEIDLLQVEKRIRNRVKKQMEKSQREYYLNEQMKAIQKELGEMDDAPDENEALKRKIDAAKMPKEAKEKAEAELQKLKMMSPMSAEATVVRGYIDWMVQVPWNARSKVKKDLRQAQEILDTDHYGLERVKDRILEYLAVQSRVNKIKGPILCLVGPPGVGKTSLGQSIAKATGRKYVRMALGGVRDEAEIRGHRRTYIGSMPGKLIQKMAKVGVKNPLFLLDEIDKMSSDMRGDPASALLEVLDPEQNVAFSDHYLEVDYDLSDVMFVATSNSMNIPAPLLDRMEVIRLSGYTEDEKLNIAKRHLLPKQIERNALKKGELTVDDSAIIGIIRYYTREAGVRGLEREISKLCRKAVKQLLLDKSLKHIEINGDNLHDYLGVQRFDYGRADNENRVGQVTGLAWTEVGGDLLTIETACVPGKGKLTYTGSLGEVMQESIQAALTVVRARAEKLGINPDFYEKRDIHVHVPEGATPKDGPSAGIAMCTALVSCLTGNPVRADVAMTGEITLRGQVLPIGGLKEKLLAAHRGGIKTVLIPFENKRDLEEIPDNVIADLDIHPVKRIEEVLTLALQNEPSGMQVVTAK

The assay addresses Lon protease (Escherichia coli (strain K12)) (UniProt P0A9M0). Briefly: inhibitors of E. coli Lon protease, primary screen, biochemical, fluorescence polarization (AID 602123).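 Also: 0% = enzyme with probe and DMSO and 100% = no enzyme.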 To be noted: purified E. coli Lon protease, at 7.94 µM, stronger effect = higher value. Background: In fluorescence polarisation assays a small probe gives low polarisation when free and higher when bound to something large.
The term inhibition denotes the drop in the measured response relative to a control, in per cent. With `CC(C)n1c(O)c(N=Nc2ccccn2)c2ccccc21`, the inhibition is -4.1%.

In the case of `CCN(CC(=O)NC1CCS(=O)(=O)C1)c1nc(-c2cccnc2)nc2ccccc12` (configuration not stated), the inhibition was -4.31%.

`CC(C)N(C(=O)COC(=O)c1ccccc1C(=O)N1CCN(c2ccc(F)cc2)CC1)C(C)C`: the inhibition was -12.1%.

As to `Cc1cccn2c(=O)c3cc(C#N)c(=NC(=O)c4cccnc4)n(CC4CCCO4)c3nc12` (configuration not stated), the inhibition is 21.1% (active).

`NC(=O)c1nnsc1-c1ccc(-c2snnc2C(N)=O)cc1`: the inhibition is 1.17%.

As for `CCOC(=O)N1CCN(C(=O)C[C@@H]2C[C@@]3(C(=O)OC)CCCCC=C3N(CCC3=CCCCC3)C2=O)CC1`, the inhibition is 4.15%.

Regarding `CCCOn1c(-n2nc(C)cc2C)nc2ccccc2c1=O`, the inhibition is -4.29%.

On to `CCCc1cc(=O)[nH]c(SCC(=O)Nc2ccc(S(=O)(=O)N3CCCC3)cc2)n1`, for which the inhibition was -14.4%.

On to `COc1ccc(-c2csc(C(O)c3cccc(Cl)c3)n2)cn1` (configuration not stated), for which the inhibition is -11.3%.

For `COc1ccc2oc(C(=O)NCC(Cc3ccccc3)N(C)C)c(C)c2c1` (configuration not stated), the inhibition was 1.71%.

With `COc1ccc(NC(=O)CSc2nnc(Cc3ccccc3)c(=O)n2N)cc1`, the inhibition is 1.33%.

`O=C1NC[C@@H](CCCCN2CCN(CCc3ccc(O)cc3)C(=O)C2=O)N(CC2CCCCC2)C1=O`: the inhibition was -2.96%.

For `CC1(C)OC(=O)C(=CSc2ccc(C(C)(C)C)cc2)C(=O)O1`, the inhibition was -7.26%.

Turning to `COc1cc(OC)c2ccc(=O)oc2c1C(CCN1CCN(c2ccccc2)CC1)c1ccc2c(c1)OCO2` (configuration not stated), the inhibition was -2.01%.

As to `CCN(CCCCOC(=O)c1ccc(OC)c(OC)c1)C(C)Cc1ccc(OC)cc1` (configuration not stated), the inhibition was -2.66%.

As to `COc1cc2cc(CN(CCN3CCCC3)C(=O)Nc3ccccc3Cl)c(=O)[nH]c2cc1OC`, the inhibition is -12.8%.

`COC(=O)c1ccc2nc(-c3ccc(F)cc3)c(Cc3ccc(C)cc3)n2c1`: the inhibition is -5.56%.

On to `Cc1ccc2cccc(S(=O)(=O)N3CCN(c4ccccc4F)CC3)c2n1`, for which the inhibition is 1.99%.

On to `Brc1ccc(C2=CC(c3ccco3)n3ncnc3N2)cc1` (configuration not stated), for which the inhibition was 189% (active).

Take `CC(C)(C(=O)N1CCC1(C)C(=O)NS(=O)(=O)c1ccc(Br)cc1)c1ccccc1` (configuration not stated): the inhibition was -2.78%.

Regarding `CCCC(O)(CCC)C(=O)NN(C(=O)CCl)c1cccc(C)c1`, the inhibition was 12.8% (active).

As for `CC1CC(=S)Nc2ccccc2N1Cc1ccccc1` (configuration not stated), the inhibition is 6.5%.

Turning to `Oc1ccc(N=Cc2sc3ccccc3c2Cl)cc1`, the inhibition was 32.3% (active).

With `O=C(CN1CCCSc2ccccc21)N1CCN(S(=O)(=O)c2ccccc2)CC1`, the inhibition was 4.26%.

With `CCCCCCSc1nsc(N)n1`, the inhibition is -2.31%.

With `CC(C)Cc1ccc(-c2cc3nc(NCc4cccc(Cl)c4)ccn3n2)cc1`, the inhibition is -0.63%.

With `Cc1nn(CC(=O)Nc2ccc(C#N)cc2)c(C)c1[N+](=O)[O-]`, the inhibition is -15.5%.

As for `CCn1c(CC(=O)Nc2ccc(C)cc2)nnc1SCC(=O)Nc1nc(C)cs1`, the inhibition is 0.33%.

`CCCn1c(SCC(=O)c2ccc3c(c2)OCCO3)nnc1C(C)C`: the inhibition was 3.55%.

As to `O=[N+]([O-])c1cccc(C=NN=Cc2ccccc2O)c1`, the inhibition is 0.97%.

For the compound `CCOC(=O)c1cc2cc(OC)ccc2n1C1CCN(C)CC1`, the inhibition is 3.4%.

As to `O=C(O)c1ccc(OCC2CCCO2)cc1` (configuration not stated), the inhibition was -7.47%.

Consider `c1cc(-n2cnnn2)ccc1NC1=NCCC1`, for which the inhibition was -0.06%.

For the compound `Cc1cc2nc3c(=O)n(Cc4ccccc4)c(=O)[nH]c3nc2cc1N`, the inhibition is 182% (active).

As for `O=C(COC(=O)CCc1c[nH]c(=O)[nH]1)Nc1ccccc1Cl`, the inhibition was 25.7% (active).

Consider `COc1cc([C@H](Cc2ccccc2)NC(C)=O)oc(=O)c1`, for which the inhibition is 17.6% (active).

On to `COc1ccc(C2C3=C(OC(C)=O)c4ccccc4C3=Nc3c2c(=O)n(C)c(=O)n3C)cc1` (configuration not stated), for which the inhibition is -3.27%.

Regarding `O=C(Nc1ccc(F)c(Cl)c1)C1CCN(S(=O)(=O)c2cccnc2)CC1`, the inhibition is 1.53%.

`CCn1c(CSc2nncn2-c2ccc(OC)cc2)nc2cc(S(=O)(=O)N(C)C)ccc21`: the inhibition was 3.36%.

Take `COc1ccc(-c2nc(CS(=O)CC(=O)NCc3ccccn3)c(C)o2)cc1` (configuration not stated): the inhibition was 21.2% (active).

Take `CCN(CC)C(=O)CN(c1cccc(OC)c1)S(=O)(=O)c1ccc(C)cc1`: the inhibition was -0.24%.

For `O=C(/C=C/c1cccc(C(F)(F)F)c1)N1CCN(c2ccccn2)CC1`, the inhibition is 8.73%.

For `COc1ccccc1-c1cc2nc(NCc3cccc(Cl)c3)ccn2n1`, the inhibition is 19.1% (active).

In the case of `Cc1cc(OCCN2CCCC2)cc(C(C)C)c1`, the inhibition was 3.29%.

For the compound `CC(C)NC(=O)Nc1cccc2c1O[C@@H](CN(C)S(=O)(=O)c1ccc(F)cc1)[C@@H](C)CN([C@H](C)CO)C2=O`, the inhibition is -17.1%.

Consider `CCCCOCCCNC(=O)C[C@@H]1C[C@@]2(C(=O)OC)CCCCC=C2N(CCC2=CCCCC2)C1=O`, for which the inhibition is 14.4% (active).

As for `N#Cc1cc([N+](=O)[O-])ccc1NCC1CCCO1` (configuration not stated), the inhibition is 7.82%.

As to `Cc1cc(C)n(Cc2cnc(N3CCOCC3)s2)n1`, the inhibition was -9.37%.

For the compound `CCc1ccc(CN2C(=O)c3ccccc3C2C(=O)NCC2CCCO2)cc1` (configuration not stated), the inhibition is -0.17%.

For `CC1CC(C)CN(c2ccc(S(=O)(=O)N3CCOCC3)cc2)C1` (configuration not stated), the inhibition is 4.68%.

For the compound `Cc1ccc(C=O)c([B-](F)(F)F)c1`, the inhibition was -1.79%.

In the case of `CN1CCN(S(=O)(=O)c2ccc(N3CCN(S(=O)(=O)c4cccs4)CC3)nc2)CC1`, the inhibition is -1.23%.

For `CSc1nc(C)nc(C2CC2)c1C#N`, the inhibition is 5.92%.

As to `Cc1ccc(-c2nc3c(C)cc(Br)cn3c2Cc2ccccc2)cc1`, the inhibition is -0.26%.

In the case of `COc1ccc(CC(=O)N2N=C(C)CC2(O)C(F)(F)F)cc1` (configuration not stated), the inhibition was -7.36%.

Turning to `C=CCSc1ccc(S(=O)(=O)N2CCN(C)CC2)cn1`, the inhibition is 2.87%.

Consider `CCCN(CCC)C(=O)C1c2ccccc2Oc2ccccc21`, for which the inhibition was 151% (active).

On to `COc1cccc(N(CC(=O)NCc2ccccc2)C(=O)CCC(=O)Nc2nccs2)c1`, for which the inhibition was -5.92%.

As to `COc1c(C(=O)N2CCCC2)ccc2ccccc12`, the inhibition was -2.3%.

As to `COc1ccc(S(=O)(=O)N2CCCCC2c2cc(C(=O)NCc3ccc(F)cc3)no2)cc1` (configuration not stated), the inhibition was -3.9%.

Consider `CCCN1C(=O)C(NC(C)=O)c2cc(OC)ccc21` (configuration not stated), for which the inhibition is 16.3% (active).

`CC(=O)CC[C@@H](C)O[C@@H]1OC(C)[C@H](O)CC1O` (some centres not stated): the inhibition was 1.06%.

The values above are taken from PubChem BioAssay AID602123 (The Scripps Research Institute Molecular Screening Center, 2011).
